Outcome and AC50 data for four compounds are collected here from PubChem BioAssay (EPA / NIEHS).

Common to all, as to details: mRNA level, 48 h; actives raise or lower the signal
Read-out in experiment [1]: Early growth response protein 1 (EGR1) transcription factor, EGR1 (gene 1958)
Description: LTEA_HepaRG_EGR1: Life Technologies and Expression Analysis (LTEA) Assay for Early growth response protein 1 (EGR1) transcription factor using HepaRG (AID 2283490). An outline of the steps: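 Read-out is EGR1 mRNA level by qRT-PCR, normalized to three housekeeping genes and analysed for gain or loss of signal against 0.5% DMSO. Source cells: human HepaRG, treated 48 h at up to 100 uM in half-log dilutions.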

Read-out in experiment [2]: Ezrin (EZR), EZR (gene 7430)
Description: LTEA_HepaRG_EZR: Life Technologies and Expression Analysis (LTEA) Assay for Ezrin (EZR) using HepaRG (AID 2283491). In a few lines: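 HepaRG, 48 h chemical exposure, 8-pt half-log series from 100 uM, 0.5% DMSO vehicle, duplicates. Read-out: EZR mRNA by TaqMan qRT-PCR (Fluidigm array), housekeeping-normalized; bidirectional curve fit vs DMSO baseline.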

Read-out in experiment [3]: Cytochrome P450 3A7 (Homo sapiens) (UniProt P24462)
Put plainly: LTEA_HepaRG_CYP3A7: Life Technologies and Expression Analysis (LTEA) Assay for CYP3A7 using HepaRG (AID 2283492). In a few lines:
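Differentiated HepaRG cells in serum-free induction medium exposed 48 h in duplicate to 8-point half-log series from 100 uM top in 0.5% DMSO. CYP3A7 mRNA by qRT-PCR, normalized to ACTB/GAPDH/POLR2A, bidirectional fit versus DMSO.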

Read-out in the next experiment: CYP3A5 (gene 1577)
Description: LTEA_HepaRG_CYP3A5: Life Technologies and Expression Analysis (LTEA) Assay for CYP3A5 using HepaRG (AID 2283493). An outline of the steps: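 HepaRG plated 48 h, switched to serum-free induction medium, chemicals added 48 h (max 100 uM, half-log, 0.5% DMSO). RNA isolated; CYP3A5 by TaqMan qRT-PCR. Gain/loss vs DMSO.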

Read-out in experiment [4]: Fatty Acid-Binding Protein 1 (FABP1), FABP1 (gene 2168)
Put plainly: LTEA_HepaRG_FABP1: Life Technologies and Expression Analysis (LTEA) Assay for Fatty Acid-Binding Protein 1 (FABP1) using HepaRG (AID 2283494). An outline of the steps:
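HepaRG, 48 h post-plating switched to serum-free induction medium, then dosed 48 h (duplicate, 8 pts, ≤100 uM, 0.5% DMSO). RNA → Fluidigm TaqMan qRT-PCR, FABP1 normed to ACTB/GAPDH/POLR2A. Bidirectional curve fit vs DMSO.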

Read-out in experiment [5]: Cytochrome P450 4A22 (Homo sapiens) (UniProt Q5TCH4)
Description: LTEA_HepaRG_CYP4A22: Life Technologies and Expression Analysis (LTEA) Assay for Cytochrome P450 4A22 (CYP4A22) using HepaRG (AID 2283495). In a few lines:
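Differentiated HepaRG cells in serum-free induction medium exposed 48 h in duplicate to eight half-log concentrations up to 100 uM in 0.5% DMSO. CYP4A22 mRNA quantified by TaqMan qRT-PCR, normalized to ACTB, GAPDH and POLR2A; bidirectional fit versus DMSO.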

Read-out in experiment [6]: Cytochrome P450 7A1 (Homo sapiens) (UniProt P22680)
Description: LTEA_HepaRG_CYP7A1: Life Technologies and Expression Analysis (LTEA) Assay for Cytochrome P450 7A1 (CYP7A1) using HepaRG (AID 2283496). An outline of the steps:
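HepaRG cells plated 48 h, then switched to serum-free induction medium and exposed in duplicate for 48 h to 8-point half-log series from 100 uM in 0.5% DMSO. CYP7A1 mRNA by qRT-PCR (TaqMan), normalized to ACTB/GAPDH/POLR2A; bidirectional fit versus DMSO.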

Read-out in experiment [7]: Glutathione S-Transferase (GSTA2), GSTA2 (gene 2939)
Put plainly: LTEA_HepaRG_GSTA2: Life Technologies and Expression Analysis (LTEA) Assay for Glutathione S-Transferase (GSTA2) using HepaRG (AID 2283497). In a few lines: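 HepaRG, 48 h dosing, 8-pt half-log CRC from 100 uM, 0.5% DMSO vehicle, n=2; RNA → Fluidigm TaqMan qRT-PCR; GSTA2 vs ACTB/GAPDH/POLR2A; gain/loss fit vs DMSO.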

Read-out in experiment [8]: Glutamate-cysteine ligase catalytic (GCLC), GCLC (gene 2729)
Description: LTEA_HepaRG_GCLC: Life Technologies and Expression Analysis (LTEA) Assay for Glutamate-cysteine ligase catalytic (GCLC) using HepaRG (AID 2283498). In a few lines:
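Read-out is GCLC transcript level by Fluidigm-based TaqMan qRT-PCR, normalized to three housekeeping genes and fitted in both directions relative to 0.5% DMSO. Human HepaRG cells received chemicals for 48 h, up to 100 uM.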

Read-out in experiment [9]: growth arrest and DNA damage 45 (GADD45G), GADD45G (gene 10912)
Put plainly: LTEA_HepaRG_GADD45G: Life Technologies and Expression Analysis (LTEA) Assay for growth arrest and DNA damage 45 (GADD45G) using HepaRG (AID 2283499). An outline of the steps:
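Differentiated human HepaRG cells, 48 h post-plating, exposed 48 h in serum-free induction medium to 8 half-log concentrations (top 100 uM, 0.5% DMSO) in duplicate. GADD45G mRNA measured by Fluidigm TaqMan qRT-PCR, normalized to ACTB, GAPDH, POLR2A; bidirectional fit versus DMSO.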

Read-out in experiment [10]: Glutamate-cysteine ligase regulatory (GCLM), GCLM (gene 2730)
Put plainly: LTEA_HepaRG_GCLM: Life Technologies and Expression Analysis (LTEA) Assay for Glutamate-cysteine ligase regulatory (GCLM) using HepaRG (AID 2283500). An outline of the steps:
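Cells were plated, cultured 48 h, switched to serum-free induction medium, then dosed in duplicate for 48 h at eight half-log concentrations up to 100 uM. RNA was then profiled by qRT-PCR; gain or loss versus DMSO was fitted.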

Read-out in experiment [11]: Glutathione S-transferase M3 (GSTM3), GSTM3 (gene 2947)
Description: LTEA_HepaRG_GSTM3: Life Technologies and Expression Analysis (LTEA) Assay for Glutathione S-transferase M3 (GSTM3) using HepaRG (AID 2283501). An outline of the steps:
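Differentiated human HepaRG cells were exposed in duplicate for 48 h in serum-free induction medium, 8 points from 100 uM top in half-log steps, 0.5% DMSO. GSTM3 mRNA was measured by TaqMan qRT-PCR, normalized to ACTB, GAPDH and POLR2A; bidirectional fit versus DMSO.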

Read-out in experiment [12]: Heat shock 70 kDa protein 1 (HSPA1A), gene 3303
Put plainly: LTEA_HepaRG_HSPA1A: Life Technologies and Expression Analysis (LTEA) Assay for Heat shock 70 kDa protein 1 (HSPA1A) using HepaRG (AID 2283502). An outline of the steps:
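Readout is HSPA1A transcript level by microfluidic qRT-PCR, normalized to three housekeeping genes and analysed for gain or loss of signal relative to 0.5% DMSO. Human HepaRG cultures received test chemicals for 48 h at up to 100 uM.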

Read-out in experiment [13]: Hypoxia-inducible factor 1-alpha (Homo sapiens) (UniProt Q16665)
Put plainly: LTEA_HepaRG_HIF1A: Life Technologies and Expression Analysis (LTEA) Assay for Hypoxia-inducible factor 1 (HIF1A) Trancription factor using HepaRG (AID 2283503). In a few lines: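 Differentiated HepaRG cells in serum-free induction medium exposed 48 h, in duplicate, to 8-point half-log series from 100 uM in 0.5% DMSO. HIF1A mRNA measured by TaqMan qRT-PCR, normalized to ACTB/GAPDH/POLR2A, fitted bidirectionally versus DMSO.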

Read-out in experiment [14]: 3-Hydroxy-3-Methylglutaryl-CoA Synthase 2 (HMGCS2), HMGCS2 (gene 3158)
Description: LTEA_HepaRG_HMGCS2: Life Technologies and Expression Analysis (LTEA) Assay for 3-Hydroxy-3-Methylglutaryl-CoA Synthase 2 (HMGCS2) using HepaRG (AID 2283504). In a few lines:
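Human HepaRG cells in serum-free induction medium were exposed in duplicate for 48 h to 8-point half-log series from 100 uM top in 0.5% DMSO. HMGCS2 mRNA measured by TaqMan qRT-PCR, normalised to ACTB, GAPDH, POLR2A; bidirectional fit versus DMSO.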

Read-out in the next experiment: HGF (gene 3082)
Put plainly: LTEA_HepaRG_HGF: Life Technologies and Expression Analysis (LTEA) Assay for Hepatocyte Growth Facto (HGF) using HepaRG (AID 2283505). In a few lines: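 Differentiated HepaRG cells in serum-free induction medium exposed 48 h in duplicate, 8 half-log concentrations from 100 uM in 0.5% DMSO. HGF mRNA by qRT-PCR, normalised to ACTB, GAPDH, POLR2A; bidirectional fitting.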

Read-out in experiment [15]: Insulin Like Growth Factor 1 (IGF1), IGF1 (gene 3479)
Description: LTEA_HepaRG_IGF1: Life Technologies and Expression Analysis (LTEA) Assay for Insulin Like Growth Factor 1 (IGF1) using HepaRG (AID 2283506). In a few lines:
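HepaRG, plated 48 h, then switched to serum-free induction media; test chemical 8-pt half-log from 100 uM (0.5% DMSO), duplicate, 48 h. Lysis in RLT, TaqMan qRT-PCR, norm. ACTB/GAPDH/POLR2A. Bidirectional fit vs DMSO.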

Read-out in experiment [16]: Intercellular Adhesion Molecule 1 (ICAM1), ICAM1 (gene 3383)
Description: LTEA_HepaRG_ICAM1: Life Technologies and Expression Analysis (LTEA) Assay for Intercellular Adhesion Molecule 1 (ICAM1) using HepaRG (AID 2283507). An outline of the steps: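 Differentiated human HepaRG cells in serum-free induction medium exposed 48 h in duplicate to 8 half-log concentrations (top 100 uM, 0.5% DMSO). ICAM1 mRNA quantified by TaqMan qRT-PCR, normalized to ACTB, GAPDH and POLR2A; bidirectional fitting versus DMSO.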

Read-out in experiment [17]: Insulin-like growth factor-binding protein 1 (IGFBP1), IGFBP1 (gene 3484)
Description: LTEA_HepaRG_IGFBP1: Life Technologies and Expression Analysis (LTEA) Assay for Insulin-like growth factor-binding protein 1 (IGFBP1) using HepaRG (AID 2283508). An outline of the steps: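 HepaRG cells, plated 48 h then switched to serum-free induction medium, exposed in duplicate for 48 h to 8-point half-log series from 100 uM in 0.5% DMSO. mRNA measured by qRT-PCR, normalized to ACTB/GAPDH/POLR2A; bidirectional fit versus DMSO.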

Read-out in experiment [18]: Interleukin 6 (IL6), IL6 (gene 3569)
Description: LTEA_HepaRG_IL6: Life Technologies and Expression Analysis (LTEA) Assay for Interleukin 6 (IL6) using HepaRG (AID 2283509). An outline of the steps:
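HepaRG, ~100,000 cells/well, 48 h pre-culture; serum-free induction medium; cmpd 8-pt half-log from 100 uM, 0.5% DMSO, duplicate, 48 h. Lysis in RLT, TaqMan qRT-PCR; gain or loss vs DMSO.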

The source made the active and inactive calls. How the source made its calls: active means hit-call score of the fitted dose curve at least 0.9, where 1 is the maximum; inactive means score below 0.9.

Cytochrome P450 3A7 (Homo sapiens), sequence (P24462 whole entry, looked up): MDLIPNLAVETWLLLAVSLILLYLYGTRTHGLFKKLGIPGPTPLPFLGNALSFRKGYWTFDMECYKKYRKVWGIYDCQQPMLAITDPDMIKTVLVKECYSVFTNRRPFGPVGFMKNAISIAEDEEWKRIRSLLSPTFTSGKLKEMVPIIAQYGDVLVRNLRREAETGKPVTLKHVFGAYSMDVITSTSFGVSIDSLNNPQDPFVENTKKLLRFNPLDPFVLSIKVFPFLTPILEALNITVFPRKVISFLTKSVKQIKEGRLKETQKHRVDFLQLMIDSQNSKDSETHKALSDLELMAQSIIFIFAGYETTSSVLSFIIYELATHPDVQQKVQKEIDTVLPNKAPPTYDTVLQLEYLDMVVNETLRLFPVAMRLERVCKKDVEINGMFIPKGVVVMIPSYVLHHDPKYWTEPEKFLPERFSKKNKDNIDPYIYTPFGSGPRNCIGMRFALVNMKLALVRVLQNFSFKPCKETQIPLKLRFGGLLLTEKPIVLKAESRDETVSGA
Hypoxia-inducible factor 1-alpha (Homo sapiens), sequence (Q16665 whole entry, looked up): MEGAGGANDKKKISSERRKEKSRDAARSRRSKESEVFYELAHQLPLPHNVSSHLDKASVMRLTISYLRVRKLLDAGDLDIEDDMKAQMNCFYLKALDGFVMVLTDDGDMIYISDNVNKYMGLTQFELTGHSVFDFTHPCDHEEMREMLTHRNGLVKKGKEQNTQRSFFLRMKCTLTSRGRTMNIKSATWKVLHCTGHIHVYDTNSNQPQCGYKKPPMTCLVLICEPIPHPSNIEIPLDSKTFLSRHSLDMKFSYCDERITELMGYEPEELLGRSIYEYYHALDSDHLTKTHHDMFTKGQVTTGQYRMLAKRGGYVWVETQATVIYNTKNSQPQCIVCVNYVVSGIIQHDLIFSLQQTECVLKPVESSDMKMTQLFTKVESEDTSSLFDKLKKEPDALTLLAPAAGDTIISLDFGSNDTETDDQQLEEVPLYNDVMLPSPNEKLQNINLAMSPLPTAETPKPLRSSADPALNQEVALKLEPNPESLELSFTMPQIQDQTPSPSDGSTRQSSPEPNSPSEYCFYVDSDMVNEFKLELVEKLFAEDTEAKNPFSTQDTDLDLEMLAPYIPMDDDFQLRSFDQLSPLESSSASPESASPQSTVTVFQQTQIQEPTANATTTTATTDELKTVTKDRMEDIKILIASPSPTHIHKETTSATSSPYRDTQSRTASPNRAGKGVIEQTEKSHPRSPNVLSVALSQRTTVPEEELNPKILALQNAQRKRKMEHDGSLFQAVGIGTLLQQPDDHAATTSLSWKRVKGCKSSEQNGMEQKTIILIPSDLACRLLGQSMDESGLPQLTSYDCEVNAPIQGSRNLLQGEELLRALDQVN

The term AC50 denotes the concentration giving half of the maximal activity seen. Regarding `CCCCC(C#N)(Cn1cncn1)c1ccc(Cl)cc1` (stereo unspecified), the result (in [1]; in [2]; with CYP3A5 (gene 1577); in experiment [6]; in experiment [7]; in experiment [8]) was inactive. Further, the call (in experiment [10]; in experiment [11]; in experiment [12]; in experiment [13]; in the experiment with HGF (gene 3082); in experiment [16]) was inactive. For the same compound, the call in experiment [17] and in experiment [18] was inactive. Moreover, the AC50 in experiment [3] is 3.89 µM (active); in [4], 13.1 µM (active); in experiment [5], 51.8 µM (active); in experiment [9], 11.7 µM (active); in experiment [14] it was 78.1 µM (active); in [15], 68.7 µM (active).
As for `CCOc1cc(C(C)(C)C)ccc1C1COC(c2c(F)cccc2F)=N1` (stereo unspecified), the compound was called inactive (in experiment [1]; in [2]; in [3]; in the experiment with CYP3A5 (gene 1577); in [7]; in experiment [8]). Further, the compound was classed as inactive (in [9]; in [10]; in experiment [11]; in [13]; with HGF (gene 3082); in [16]). Also, the outcome in experiment [17] and in experiment [18] was inactive. The AC50 in [4] was 6.69 µM (active); in [5] it was 33 µM (active); in [6] it was 26.9 µM (active); in experiment [14] it was 46.9 µM (active); in [15], 16.6 µM (active).
Regarding `COCC(=O)N(c1c(C)cccc1C)C(C)C(=O)OC` (stereo unspecified), the result (in experiment [1]; in [2]; in experiment [3]; in the experiment with CYP3A5 (gene 1577); in experiment [5]; in [6]) was inactive. For the same compound, the outcome in experiment [7], in experiment [8], in [10], in experiment [11], in [13] and in experiment [14] was inactive. The result (with HGF (gene 3082); in experiment [15]; in experiment [16]; in [17]; in [18]) was inactive. For the same compound, the AC50 in experiment [4] was 31.7 µM (active).
`COC(=O)NC(=S)Nc1ccccc1NC(=S)NC(=O)OC`: the compound was classed as inactive (in experiment [1]; in [2]; in the experiment with CYP3A5 (gene 1577); in [4]; in experiment [5]; in experiment [6]). The call in [7], in experiment [8], in experiment [9], in [10], in experiment [11] and in experiment [13] was inactive. Besides, the outcome (in experiment [14]; in the experiment with HGF (gene 3082); in experiment [16]; in experiment [17]; in experiment [18]) was inactive. In addition, the AC50 is 4.46 µM (active) in experiment [3] and 29.9 µM (active) in experiment [15].
